High-throughput results as filed in PubChem.
12-LOX inh – Primary qHTS assay for inhibitors of human arachidonate 12S-lipoxygenase (ALOX12): Round 2. purified 12hLO, xylenol orange hydroperoxide absorbance. Potency, µM (titrated, usually from 108 µM), for the others: at the highest dose activity change, negative = inhibition, most hits filed as inhibitors. AID 1671190, 2021. 580,000 tested, 1.1% active. Polyunsaturated fatty acid lipoxygenase ALOX12 (Homo sapiens), P18054; also: potency is read from the fitted curve at half-maximal effect
Target sequence (P18054 whole entry, looked up): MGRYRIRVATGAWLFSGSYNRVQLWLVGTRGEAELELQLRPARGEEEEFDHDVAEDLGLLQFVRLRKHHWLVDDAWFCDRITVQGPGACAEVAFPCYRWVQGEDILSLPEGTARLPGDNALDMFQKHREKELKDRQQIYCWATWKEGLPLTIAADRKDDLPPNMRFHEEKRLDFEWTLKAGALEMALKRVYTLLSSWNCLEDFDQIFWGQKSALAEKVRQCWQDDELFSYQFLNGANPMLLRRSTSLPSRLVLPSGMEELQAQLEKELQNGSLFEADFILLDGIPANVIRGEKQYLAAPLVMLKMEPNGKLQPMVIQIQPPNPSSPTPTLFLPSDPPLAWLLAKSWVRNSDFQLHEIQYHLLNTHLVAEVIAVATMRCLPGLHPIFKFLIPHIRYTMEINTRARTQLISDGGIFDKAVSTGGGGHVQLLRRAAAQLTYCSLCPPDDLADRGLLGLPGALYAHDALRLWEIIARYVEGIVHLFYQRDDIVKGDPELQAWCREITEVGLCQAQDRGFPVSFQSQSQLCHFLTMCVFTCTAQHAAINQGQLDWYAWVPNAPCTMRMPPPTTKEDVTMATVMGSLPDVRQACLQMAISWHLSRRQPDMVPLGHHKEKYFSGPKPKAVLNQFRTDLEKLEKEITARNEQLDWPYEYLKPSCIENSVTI
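Purified human 12hLO at 150 nM in 25 mM Hepes, 0.01% Triton X-100, pH 7.0, preincubated 15 min at room temperature with compound. Reaction started with 40 uM arachidonic acid, 30 min at room temperature. Hydroperoxide measured by Fe-xylenol orange, 573/405 nm absorbance ratio.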
TDP1 cell noCPT – qHTS for Inhibitors of human tyrosyl-DNA phosphodiesterase 1 (TDP1): qHTS in cells in absence of CPT; DT40 Tdp1-/- hTDP1 cells, no CPT, ATP luminescence, 48 h; Potency, µM (series often up to 46.2 µM), for the others: top-dose activity change, negative = growth inhibition, actives largely listed as inhibitors; 420,000 tested, 15% active; also: potency is read from the fitted curve at half-maximal effect; nearly all actives have a fitted effect of over 55% in size
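Chicken DT40 Tdp1-/- cells complemented with human TDP1, screened without camptothecin (DMSO vehicle only), 400 cells/well. Compounds pin-transferred, cells incubated at 37 °C for at least 48 hr. Growth read as ATP-dependent luminescence (CellTiter-Glo, 30 min at RT).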
IL-1B inflam inh – qHTS for Inhibitors of Inflammasome Signaling: IL-1-beta AlphaLISA Primary Screen; THP-1 LPS/ATP IL-1B secretion, AlphaLISA, 16 h; active compounds read low; AID 743279, 2014; 360,000 tested, 4.7% active; activity change, % at 57.5 µM; in the data active = activity change below about -50%; inconclusive = mostly about -30% to -49%
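Secreted IL-1B measured by AlphaLISA bead assay after 16 h compound exposure of THP-1 cells; compounds (final up to 57.5 uM) added 1 h before LPS (250 ng/mL) and ATP (1.25 mM) stimulation; lower signal means less secretion.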
DT40 TDP1 CPT – qHTS for Inhibitors of human tyrosyl-DNA phosphodiesterase 1 (TDP1): qHTS in cells in presence of CPT. chicken DT40 Tdp1-/-;hTDP1 cells + 20 nM CPT, ATP luminescence, 48 h. AID 686979, 2013. 420,000 tested, 12% active. Potency, µM (doses to about 46.2 µM), for the others: at the highest dose activity change, negative = growth inhibition, actives largely listed as inhibitors; also: potency is read from the fitted curve at half-maximal effect; nearly all actives have a fitted effect of over 55% in size
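Chicken DT40 Tdp1-/- cells complemented with human TDP1, 400 cells/well, exposed to compounds plus 20 nM camptothecin for at least 48 h at 37 C; viability read as ATP content by CellTiter-Glo luminescence.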
HT1080NT lethal – qHTS for induction of synthetic lethality in tumor cells producing 2HG: qHTS for the HT-1080-NT fibrosarcoma cell line; HT-1080-NT fibrosarcoma viability, CellTiter-Glo ATP luminescence, 48 h; 360,000 tested, 1.6% active; AID 686970, 2013; Potency, µM (series often up to 46.1 µM), without a hit: at the highest dose activity, negative = less viability, usual class: cytotoxic;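 also: NT is the 2HG producing partner of a matched IDH1 knockdown line; potency is read from the fitted curve at half-maximal effect; 0% = DMSO-treated cells and -100% = media-only wells without cells; nearly all actives have a fitted effect of over 55% in size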
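Luminescent CellTiter-Glo readout after 48 hours of compound exposure at 37 degrees C defined viability of HT-1080-NT cells. Activity was normalized to DMSO wells and cell-free media wells; concentration-response curves were fitted and assigned curve classes.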
HT1080 IDH1KD tx – qHTS for induction of synthetic lethality in tumor cells producing 2HG: qHTS for the HT-1080-IDH1KD cell line | HT-1080 IDH1 knockdown viability, ATP luminescence, 48 h | Potency, µM (series often up to 46.1 µM), for the others: at the highest dose activity, negative = toxicity, usual class: cytotoxic | 360,000 tested, 2% active | AID 686971, 2013;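 also: potency is read from the fitted curve at half-maximal effect; 0% = DMSO wells and -100% = cell-free medium wells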
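In this qHTS, HT-1080 cells depleted of IDH1 are exposed for 48 h at 37 °C to compound titrations. Toxicity is scored from CellTiter-Glo luminescence, with DMSO as full viability and medium alone as none.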
Active calls of the source: *; ? = inconclusive; · = not tested or not shown; [ ] = another dose, or the depositor's remark. Only a selection was taken, and hits are over-represented in it overall. Unless noted, calls follow the shape of the dose curve; as a rule, active = well fitted curve in the direction sought with a large enough effect; inconclusive = small, poorly fitted or top-dose-only effect, or another doubt; inactive = no such curve, though single readings can be large; an effect the other way counts as inactive or inconclusive. Unless noted, % is scaled to controls: 0 for no effect and ±100 for the full control effect.

SMILES	12-LOX inh	TDP1 cell noCPT	IL-1B inflam inh	DT40 TDP1 CPT	HT1080NT lethal	HT1080 IDH1KD tx
O=C(Cc1ccccc1F)N1CC2CC(C1)[C@H]1CCCC(=O)N1C2 (stereo partly drawn)	26%	·	·	·	·	·
COc1ccccc1CNC(=O)CCc1ccc2c(c1)CN(S(C)(=O)=O)CCO2	-3%	·	·	·	·	·
COc1cccc(C(=O)Nc2cccc(OCc3cc(=O)n4c5c(sc4n3)CCCC5)c2)c1	-14%	-22%	·	5%	·	·
COCc1nc(C2CCN(C(=O)c3cccnc3)C2)no1 (stereo not drawn)	55%	·	·	·	·	·
O=C1C2C3C=CC(C4CC34)C2C(=O)N1/N=C/c1ccc(-c2ccc(Cl)cc2[N+](=O)[O-])o1 (stereo not drawn)	2%	?	0	?	-21%	-3%[9.24 µM]
COc1ccc(C2CN=NC23CCCc2ccccc2C3=O)cc1 (stereo not drawn)	0%	23µM*	7	?	?	?
CCc1noc(-c2cn(C3CCN(C(=O)c4ccoc4)CC3)nn2)n1	29%	·	·	·	·	·
O=C(N/N=C/c1cc([N+](=O)[O-])ccc1O)c1cccc(NC(=O)c2cccc(Cl)c2)c1	?	3.3µM*	92	5.2µM*	-1%	-13%
CC(C)C(N)c1csc(Nc2cc(Oc3ccccc3)ncn2)n1 (stereo not drawn)	34%	?	-91*	?	?	?
CN(c1cccc(NC(=O)c2ccc(Cl)c(S(=O)(=O)N3CCOCC3)c2)c1)S(C)(=O)=O	0%	12µM*	-8	?	-1%	4%
CCCCNC(=O)C1(C)CCCCN1C(=O)c1ccc2ccccc2n1 (stereo not drawn)	-15%	?	-6	?	18%	5%
C(=N\Nc1nncc2ccccc12)/c1ccccc1	-18%	-20%	8	-4%	-12%	-8%
Cc1nc2nc(SCC(=O)NCCc3ccc(Cl)cc3)nn2c(C)c1Cc1c(F)cccc1Cl	-15%	-24%	·	-7%	·	·
Cc1ccc(-c2cc(C(=O)NCCc3ccccc3)c3c(-c4ccc(C)cc4)[nH]nc3n2)cc1	3%	9.2µM*	·	?	·	·
Cc1nc(N)c(C#N)c(-c2ccc3c(c2)OCO3)c1C	0%	10%	17	-22%	-1%	9%
Cc1ccc(NC(=O)Nc2ccc(F)c(Cl)c2)cc1	8%	23µM*	-29	?	0%	-4%
O=C(Nc1ccccc1F)c1cnn2c1NC(=C1CC1)C=C2C(F)F	·	-12%	·	-3%	15%	4%
COc1ccc(/C=C2\C(=O)NC(=S)N2C(=O)c2ccc(C)cc2)cc1	?	15µM*	12	?	2%	-4%
COc1ccccc1-c1cnc(C(O)c2ccc(C(C)(C)C)cc2)[nH]1 (stereo not drawn)	-12%	18µM*	-14	?	-7%	?
O=C(c1cccc(S(=O)(=O)N2CCN(c3ccccc3)CC2)c1)N1CCCC(C(F)(F)F)C1 (stereo not drawn)	8%	5.2µM*	-3	7.3µM*	?	-11%
C(=C\c1nc2ccccc2s1)/c1csc(-c2ccccc2)n1	7%	·	·	·	·	·
COc1ccc(C2=NS(=O)(=O)N(C)C(C(=O)Nc3ccc(OC(F)(F)F)cc3)=C2)cc1	-27%	?	·	?	·	·
O=C1C=C(Nc2ccccc2)c2ccccc2C1=O	-22%	4.6µM*	11	7.3µM*	?	5.2µM*
COc1ccc(-c2cccc(NS(=O)(=O)c3cccc([N+](=O)[O-])c3)c2)nn1	?	26µM*	10	?	-7%	-5%
CCCNC(=O)C1CCCN(S(=O)(=O)c2ccc3c(c2)CC(C)N3C(=O)C2CC2)C1 (stereo not drawn)	-8%	?	-8	?	10%	-4%
SMILES	12-LOX inh	TDP1 cell noCPT	IL-1B inflam inh	DT40 TDP1 CPT	HT1080NT lethal	HT1080 IDH1KD tx
Cc1ccc(S(=O)(=O)N2CCCc3ccccc32)c(C)c1	-5%	·	·	·	·	·
CCCN(CCC)S(=O)(=O)c1cccc(-c2csc(C)n2)c1	1%	18µM*	-55*	?	-1%	1%
CCCCCCC(=O)N(O)C1CC(=O)N(Cc2ccccc2)C1=O (stereo not drawn)	?	13µM*	-87*	13µM*	?	?
COc1ccccc1NC(=O)COc1ccc(-c2nn(C)c(=O)c3ccccc23)cc1	-6%	7.3µM*	-8	13µM*	-28%	-26%
Cc1ccc(NC(=O)N2CCC(Oc3ncccc3C(=O)N3CCOCC3)C2)cc1F (stereo not drawn)	10%	·	·	·	·	·
S=C(NCc1ccccc1)N1CCN(c2cccc(Cl)c2)CC1	?	?	-72*	-12%	-15%	-4%
CC(=O)Nc1ccc(C2C(=O)c3ccccc3C2=O)cc1	?	?	-19	-26%	-3%	5%
Cc1ccc(C(=O)N/C(=C\c2ccc(Cl)cc2)C(=O)NC2CCCCC2)cc1	0%	18µM*	·	?	·	·
CCS(=O)(=O)c1ccc2oc(SCC(=O)NC34CC5CC(CC(C5)C3)C4)nc2c1	-13%	13µM*	-23	?	-9%	-7%
COc1cccc(NC(=O)c2cc3ccccc3o/c2=N\O)c1	-18%	13µM*	?	15µM*	-25%	-25%
Cc1cc(C)c2nc(C)cc(Nc3ccc(C(=O)NCCO)cc3)c2c1	?	?	-90*	-5%	-14%	-14%
Cc1cccn2c(=O)c3cc(C(=O)N(Cc4ccccc4)Cc4ccccc4)n(C)c3nc12	-53%	·	·	·	·	·
COc1ccc(-c2cc3ccc(OCC(=O)OC(C)C)cc3oc2=O)cc1OC	29%	·	·	·	·	·
